# Compounds without any hit were thinned out: in the full panel of roughly 83,000, 20% have a hit.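 A percent growth of 40 corresponds to 60% growth inhibition; 0 means no net growth; -100 means all cells died. Active threshold: below 10.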 Unmarked numbers belong to inactive results. Active and inactive are the calls of the source.
# System: SW-620 colon
# Experiment: NCI-60 one-dose screen, 48 h (100 = growth as untreated, 0 = no growth, -100 = all killed)
# Conditions: 10 µM unless noted
# Procedure: Growth inhibition of the SW-620 human tumor cell line is measured as a screen for anti-cancer activity. Cells are grown in 96 well plates and exposed to the test compound for 48 hours. Compounds are tested at a single concentration, which is 10^-5 M for most compounds. The reported endpoint is percent growth (GI% or GIPRCNT), where numbers from 0 - 100% represent growth inhibition, and numbers from -100% - 0 represent cell death. For example, a value of 40 represents 60% growth inhibition. A value of 0 means no net growth occurred over the course of the experiment. A value of -40 indicates 40% of cells at the beginning of the experiment died by the end of the experiment. A value of -100 means all cells are dead at the end of the experiment.
# NCI-60 Human Tumor Cell Lines Screen was performed using the standard one-dose NCI protocol, which is described in more detail at https://dtp.cancer.gov/discovery_development/nci-60/default.htm.
# Compounds with GIPRCNT values below 10 were considered active. Activity score was based on GIPRCNT using the following formula: […]
# Score is 0 for GIPRCNT values of 100 or above, 50 for GIPRCNT values of 0, and 100 for GIPRCNT values of -100.
row,SMILES,growth
1,COc1ccc(-n2cnc3cc(C(=O)N4CCCCC4)ccc32)cc1,104%
2,O=C1C2C(C(=O)N1CC[Se][Se]CCN1C(=O)C3C(C1=O)[C@H]1C=C[C@@H]3C1)[C@H]1C=C[C@@H]2C1 (stereo not given in full),8.38% (active)
3,COc1cccc(C=Nc2cc(C(C)C)c(O)cc2C)c1O,105%
4,CCN(CC)c1ccc(N=C2C=CC(=O)C=C2NC(C)=O)cc1,89%
5,N#Cc1c(-c2ccccc2)cc(-c2ccccc2)n(CCCC(=O)O)c1=O,105%
6,Cc1ccc(N/N=C(/C(=O)c2ccc(Cl)cc2)c2nc(C)cc(=O)[nH]2)cc1,93.7%
7,O=c1[nH]c(N2CCC(Cc3ccccc3)CC2)nc2sc3c(c12)CCCC3,101%
8,Cc1ccc(NC(=O)c2sc3nc4c(cc3c2N)C(=O)CCC4)cc1,67%
9,CC(=O)OC1Oc2cc(C)c(C)cc2-c2oc(=O)c(-c3ccccc3)cc21 (stereo not given),16.3%
10,N#Cc1c(NC(=O)c2ccco2)[n+]([O-])c2ccccc2[n+]1[O-],107%
11,CC(=O)c1nn(-c2ccccc2)c(=Nc2ccccc2)cc1C,104%
12,O=C(/C=C/c1ccc(C(F)(F)F)cc1)c1ccc(Nc2nc(NCCO)nc(NCCO)n2)cc1,1.28% (active)
13,NC(=O)NS(=O)(=O)c1ccc(N2N=C(C(F)(F)F)CC2c2cc(C(F)(F)F)cc(C(F)(F)F)c2)cc1 (stereo not given),82.6%
14,O=c1oc2c(cc1-c1ccc([N+](=O)[O-])cc1)C(O)Oc1ccccc1-2 (stereo not given),91.9%
15,C(=C1c2ccccc2-c2ccccc21)c1ccccn1,32.7%
16,O=C(NC1CCS(=O)(=O)C1)c1ccc(C(=O)c2ccccc2)cc1 (stereo not given),95.8%
17,COCCOCCOCCOCCOc1ccc2c(c1)C(=O)c1nc3ncccc3c(=O)n1-2,-100% (active)
18,CC(=O)N1N=C(c2ccc(Nc3nc(NCCO)nc(NCCO)n3)cc2)CC1c1ccc(Cl)cc1 (stereo not given),107%
19,Nc1nc(NC2CC2)c2ncn(C3C=CC(CO)C3)c2n1 (stereo not given),106%
20,COc1ccc2c(c1)CC[C@@H]1[C@@H]2CC[C@]2(C)[C@@H](O)C(=O)C[C@@H]12,105%

row,SMILES,growth
1,C[C@H](C(=O)N[C@@H](Cc1ccc(-c2ccccc2)cc1)C(=O)NC1CC(C)(C)NC(C)(C)C1)c1ccc(-c2ccccc2)c(F)c1,-78.2% (active)
2,CCOC(=O)C1C(=O)NC(C(=O)OCC)(C(=O)OCC)C1CC (stereo not given),115%
3,COc1ccc2[nH]c(=O)c(CNc3ccc(Nc4nccc(-c5ccc(Cl)cc5)n4)cc3)cc2c1,105%
4,C/C(=C\CCc1ccsc1)CC/C=C(\C)CCCN1CCSCC1,92%
5,NC(=O)c1cc(Cl)ccc1NC(=O)c1ccccc1-c1ccccc1,27.4%
6,O=C(O)c1ccc2cccnc2c1O,26.1%
7,O=C(COc1ccc(/C=C2\Cc3ccccc3C2=O)cc1)c1ccc(Cl)cc1,107%
8,CCOc1cc(/C=C/C(=O)CC(=O)/C=C/c2ccc(OC(=O)CNc3nc4ccc(OC)cc4s3)c(OCC)c2)ccc1OC(=O)CNc1nc2ccc(OC)cc2s1,17.9%
9,CN(C)c1ncnc2c1ncn2C1CCCCO1 (stereo not given),106%
10,CN(C)CCCNc1nn2c(=O)c3ccccc3nc2c2ccccc12,57.9%
11,COc1cc(Cl)cc(-c2nn(-c3cccc(NC(=O)c4cc(C(F)(F)F)cc(C(F)(F)F)c4)c3)cc2-c2ccncc2)c1,86.2%
12,CCCCCCCCCCCCCCCCNC(=O)Nc1ccc2ccccc2c1,94.2%
13,CNNc1ncnc2c1cnn2-c1ccc(S(N)(=O)=O)cc1,98.6%
14,CCC(C)C1NC(=O)C(CCNCS(=O)(=O)O)NC(=O)C(NC(=O)C(CCNCS(=O)(=O)O)NC(=O)C(NC(=O)C(CCNCS(=O)(=O)O)NC(=O)CCCCC(C)C)C(C)O)CCNC(=O)C(C(C)O)NC(=O)C(CCNCS(=O)(=O)O)NC(=O)C(CCNCS(=O)(=O)O)NC(=O)C(C(C)CC)NC1=O (stereo not given),34.8%
15,COC(=O)[C@H](CCCCNC(=O)OCc1ccccc1)NC(=O)[C@@H](NC(=O)Nc1cc(C(F)(F)F)cc(C(F)(F)F)c1)C(C)C,-14.6% [100 µM] (active)
16,N/C(=N\c1nc2ccccc2s1)NC(=O)Nc1ccccc1Cl,27.7%
17,COc1ccc(/C=C2\CCc3ccccc3C2=O)cc1,66.9%
18,O=C(CSc1nnc(-c2cc(-c3ccccc3)nc3ccccc23)o1)c1ccc(Br)cc1,107%
19,COc1cc(C2CC(c3ccc(C)cc3)=NN2C=O)ccc1OCCN(C)C (stereo not given),96.5%
20,Oc1c(N=Nc2nn[nH]n2)ccc2ccccc12,101%

# Source: PubChem BioAssay (NCI)
